The source of these data is PubChem BioAssay (NCI).

Where “and” joins values, the source holds several entries; their conditions need not be identical. Equal entries are not always repeated. Compounds without any hit were thinned out: in the full panel of roughly 83,000, 20% have a hit.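 Percent growth is the endpoint: 0 to 100 indicates growth inhibition (40 means 60% inhibition), 0 means no net growth, and negative values indicate cell death.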 Values without a mark were called inactive. Calls of active or inactive are those of the source. The calls were made as follows: active = growth percent below 10; inactive = the rest.

Test systems include DU-145 prostate; K-562 leukemia; MALME-3M melanoma; MDA-MB-231 breast; RXF 393 renal; SF-268 CNS; SF-295 CNS; SF-539 CNS; UACC-257 melanoma; M14 melanoma.
Holding throughout (assay): NCI-60 one-dose screen, 48 h (100 = growth as untreated, 0 = no growth, -100 = all killed)
What all share (conditions): 10 µM unless noted

As for `N#CC1=C(c2cccs2)Nc2c(c(-c3ccccc3)nn2-c2ccccc2)C12C(=O)Nc1ccccc12` (stereo not given), the growth in the experiment on DU-145 prostate was 33.5%; in the experiment on K-562 leukemia, 9.66% (active); with MALME-3M melanoma, 26.9%; in the experiment on MDA-MB-231 breast it was 34.2%; in the experiment with RXF 393 renal, -13.4% (active); in the experiment on SF-268 CNS, 54.3%. Besides, the growth was 40.3% in the experiment on SF-295 CNS, -45.2% (active) in the experiment on SF-539 CNS, 88% with UACC-257 melanoma and 14.6% in the experiment with M14 melanoma.

On to `O=C(COc1ccc(/C=C2/C(=O)Nc3ccc(Cl)cc32)cc1)Nc1ccc(Br)cc1`, for which the growth in the experiment with DU-145 prostate is -9.85% (active); in the experiment with K-562 leukemia, 2.94% (active); in the experiment on MALME-3M melanoma, -41.5% (active); in the experiment on MDA-MB-231 breast, -33.7% (active); in the experiment on RXF 393 renal it was -65.7% (active); with SF-268 CNS, 16.7%. Moreover, the growth in the experiment on SF-295 CNS is -59.7% (active); in the experiment on SF-539 CNS, -84.9% (active); in the experiment on UACC-257 melanoma it was 15.1%; with M14 melanoma, -2.56% (active).

Regarding `COc1cc(/C=N/NC(=O)c2ccc(OCc3nc4ccc(Cl)cc4[nH]3)cc2)cc(OC)c1OC`, the growth is 64.5% with DU-145 prostate; 14.7% in the experiment on K-562 leukemia; 14.1% in the experiment on MALME-3M melanoma; 52.8% in the experiment with MDA-MB-231 breast; -26.2% (active) in the experiment with RXF 393 renal; 70% with SF-268 CNS. Further, the growth is 13.2% in the experiment on SF-295 CNS, 30.2% in the experiment on SF-539 CNS, 42.3% in the experiment with UACC-257 melanoma and 42.6% with M14 melanoma.

As to `Cc1ccc(C(=O)Nc2cc(-n3ccnc3)cc(C(F)(F)F)c2)cc1-n1cc(-c2cnc3cccnn23)nn1`, the growth in the experiment on DU-145 prostate was 111%; in the experiment on K-562 leukemia, 9.87% (active); with MALME-3M melanoma, -7.64% (active); in the experiment with MDA-MB-231 breast, 31.5%; with RXF 393 renal, 94.8%; in the experiment on SF-268 CNS, 120%. Also, the growth was 107% in the experiment with SF-295 CNS, 84.7% in the experiment on SF-539 CNS, 47.8% with UACC-257 melanoma and 25.4% in the experiment on M14 melanoma.

Regarding `COc1ccc2c(c1)C(=O)N(C)C2C1c2c(cc3c(c2OC)OCO3)CCN1C` (stereo not given), the growth in the experiment on DU-145 prostate is 73.2%; with K-562 leukemia it was 16.6%; with MALME-3M melanoma, 33.8%; in the experiment with MDA-MB-231 breast it was 66.7%; with RXF 393 renal, 19.8%; with SF-268 CNS, 66%. The growth was 26.7% with SF-295 CNS, 45.5% in the experiment on SF-539 CNS, 71% with UACC-257 melanoma and 36.6% in the experiment on M14 melanoma.

Regarding `CS(=O)(=O)Nc1cccc(-n2c(COc3ccc(OC(F)(F)F)cc3)nc3ccccc32)c1`, the growth with DU-145 prostate was 105% and 121%; with K-562 leukemia, 82.2% and 107%; in the experiment with MALME-3M melanoma it was 89.6% and 102%; in the experiment on MDA-MB-231 breast it was 92.4% and 110%; in the experiment with RXF 393 renal it was 85.8% and 110%; in the experiment with SF-268 CNS, 90% and 113%. Besides, the growth with SF-295 CNS is 92.7% and 100%; in the experiment with SF-539 CNS, 81.1% and 105%; in the experiment on UACC-257 melanoma it was 106% and 109%; in the experiment on M14 melanoma, 114% and 107%.

As to `O=C(Nc1ccc(F)cc1)Nc1nc2ccc([N+](=O)[O-])cc2s1`, the growth in the experiment with DU-145 prostate is 24.2%; with K-562 leukemia, 6.19% (active); in the experiment on MALME-3M melanoma, -17.9% (active); in the experiment on MDA-MB-231 breast, -2.3% (active); in the experiment on RXF 393 renal, -14.9% (active); with SF-268 CNS, 18%. The growth was -46% (active) in the experiment on SF-295 CNS, 7.13% (active) in the experiment with SF-539 CNS, -12.8% (active) in the experiment on UACC-257 melanoma and -3.58% (active) in the experiment on M14 melanoma.

Take `Oc1ccc(F)c(Nc2nc(SCCN3CCOCC3)nc3c2cnn3CC(Cl)c2ccc(Br)cc2)c1` (stereo not given): the growth with DU-145 prostate is 34%; with K-562 leukemia it was -3.32% (active); with MALME-3M melanoma it was 1.03% (active); with MDA-MB-231 breast, -17.6% (active); with RXF 393 renal, -48.4% (active); in the experiment on SF-268 CNS, 24.1%. The growth in the experiment with SF-295 CNS is 2.35% (active); with SF-539 CNS it was 17.3%; in the experiment with UACC-257 melanoma, 14.4%; in the experiment with M14 melanoma it was 18.8%.

Regarding `COc1cccc(NC(=O)c2ccc(NC(=O)CCl)s2)c1`, the growth in the experiment on DU-145 prostate was 88.1%; with K-562 leukemia, 4.03% (active); in the experiment on MALME-3M melanoma, 45.5%; in the experiment with MDA-MB-231 breast, -26.5% (active); in the experiment on RXF 393 renal it was 56.9%; in the experiment with SF-268 CNS, 45.7%. Besides, the growth was 65.4% with SF-295 CNS, 38.4% in the experiment with SF-539 CNS, 27.7% in the experiment with UACC-257 melanoma and 14.2% in the experiment on M14 melanoma.

Consider `Oc1ccc(Cl)c(Nc2ncnc3c2cnn3CC(Cl)c2ccc(Br)cc2)c1` (stereo not given), for which the growth in the experiment with DU-145 prostate was 50.8%; in the experiment with K-562 leukemia, 1.88% (active); in the experiment on MALME-3M melanoma, 57.4%; with MDA-MB-231 breast, 26.4%; with RXF 393 renal it was -8.51% (active); in the experiment with SF-268 CNS it was 26.7%. Further, the growth is 60.3% in the experiment with SF-295 CNS, 29.1% in the experiment on SF-539 CNS, 80.1% in the experiment on UACC-257 melanoma and 65.4% in the experiment with M14 melanoma.

For the compound `COc1ccc(-c2cc(C(=O)N=Nc3c(O)[nH]c4ccc(Cl)cc34)c3ccccc3n2)cc1OC`, the growth with DU-145 prostate was 126%; with K-562 leukemia it was 109%; in the experiment on MALME-3M melanoma, 105%; in the experiment with MDA-MB-231 breast, 90.9%; in the experiment with RXF 393 renal, 104%; in the experiment with SF-268 CNS it was 118%. The growth in the experiment with SF-295 CNS is 101%; in the experiment on SF-539 CNS it was 101%; with UACC-257 melanoma it was 115%; with M14 melanoma, 89.2%.

Take `COC(=O)c1cc(C(C)=O)n2c3ccccc3c3ccccc3c12`: the growth was 67% with DU-145 prostate; 85.9% in the experiment with K-562 leukemia; 84.6% with MALME-3M melanoma; 33.2% with MDA-MB-231 breast; 11.8% in the experiment on RXF 393 renal; 59.5% in the experiment on SF-268 CNS. Besides, the growth in the experiment on SF-295 CNS is 56%; in the experiment with SF-539 CNS, 28.5%; with UACC-257 melanoma, 118%; in the experiment with M14 melanoma it was 72.1%.

For `COc1ccc(/C=C/c2nc3ccccc3c(=O)n2CC(=O)Nc2ccccc2)cc1`, the growth is 78% in the experiment with DU-145 prostate; 84.5% in the experiment on K-562 leukemia; 61.1% with MALME-3M melanoma; -19.5% (active) in the experiment with MDA-MB-231 breast; -54.7% (active) with RXF 393 renal; 54.5% with SF-268 CNS. Further, the growth with SF-295 CNS is 12.5%; in the experiment with SF-539 CNS, 32.4%; in the experiment with UACC-257 melanoma it was 93.5%; with M14 melanoma it was 46.4%.

In the case of `CCCCCCCCCCCCCCCCCC(=O)Nc1ccc(OC)cc1`, the growth is 112% in the experiment with DU-145 prostate; 92% in the experiment with K-562 leukemia; 97.7% with MALME-3M melanoma; 99.9% in the experiment on MDA-MB-231 breast; 115% in the experiment on RXF 393 renal; 108% in the experiment with SF-268 CNS. Besides, the growth with SF-295 CNS was 106%; with SF-539 CNS, 97.3%; in the experiment with UACC-257 melanoma, 102%; in the experiment on M14 melanoma, 105%.

Regarding `COc1cc(-c2ccc3ncnc(N4CCc5ccc(Cl)cc54)c3c2)cnc1Cl`, the growth with DU-145 prostate is 10.6%; with K-562 leukemia, 23.1%; in the experiment on MALME-3M melanoma, 34.9%; with MDA-MB-231 breast it was 30.8%; in the experiment with RXF 393 renal, -4.17% (active); in the experiment with SF-268 CNS it was 40.2%. Besides, the growth is 35% in the experiment with SF-295 CNS, 24.8% with SF-539 CNS, 59.2% in the experiment on UACC-257 melanoma and 29.8% with M14 melanoma.
